# From PubChem
# The list is not random: actives were taken first. Their share in the collection is about 10%.
# 3T3 cytotox = NIH 3T3 cell cytotoxicity; Potency, µM (highest dose often 96.7 µM), for the others: at the highest dose activity change, negative = cytotoxicity, actives largely listed as inhibitors; NIH 3T3 viability, CellTiter-Glo ATP luminescence, 48-72 h; actives 4.3% (n = 94,000); AID 1345082; further: nearly all actives have a fitted effect of over 55% in size
#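 NIH 3T3 cells at 400 cells/well received 23 nL of compound by pintool and were incubated 48 or 72 h at 37 °C. Viability was read as ATP-coupled CellTiter-Glo luminescence.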
# GPT2 inhibitor = inhibitors of human GPT2 alanine aminotransferase | Q8TD30 | Recombinant GPT2, coupled pyruvate oxidase/HRP Amplex Red fluorescence | Potency, µM (series often up to 57.7 µM), without a hit: at the highest dose activity change, negative = inhibition, most hits filed as inhibitors | actives 0.25% (n = 100,000) | AID 1671188; further: nearly all actives have a fitted effect of over 60% in size
#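 Inhibition is scored from Amplex Red fluorescence generated when pyruvate oxidase and HRP act on pyruvate released by GPT2. Reactions contain 10ng/uL enzyme, 250uM a-KG and 2mM L-alanine and run 30 min at room temperature.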
# Luciferase inh = Photinus pyralis luciferase inhibition | purified P. pyralis luciferase, luminescence, biochemical | Potency, µM (doses to about 115 µM), hits mostly inhibitors | actives 2.5% (n = 76,000) | AID 1347043; further: nearly all actives have a fitted effect of over 65% in size
#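 FLuc 10nM, D-luciferin 10uM, ATP 10uM, Mg acetate 10mM, Tris acetate pH 7.5, Tween/BSA; cpd qHTS; enzyme added last; CCD luminescence.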
# hNpr1 antagonist = human Npr1 receptor antagonism; actives 1.6% (n = 76,000); P16066; Potency, µM (doses to about 46.3 µM), for inactives: at the highest dose activity change, negative = inhibition, hits mostly inhibitors; HEK293 hNpr1 GloSensor cGMP, ANP-stimulated luminescence; calls by dose curve; further: nearly all actives have a fitted effect of over 60% in size
# Target sequence (P16066 whole entry, looked up): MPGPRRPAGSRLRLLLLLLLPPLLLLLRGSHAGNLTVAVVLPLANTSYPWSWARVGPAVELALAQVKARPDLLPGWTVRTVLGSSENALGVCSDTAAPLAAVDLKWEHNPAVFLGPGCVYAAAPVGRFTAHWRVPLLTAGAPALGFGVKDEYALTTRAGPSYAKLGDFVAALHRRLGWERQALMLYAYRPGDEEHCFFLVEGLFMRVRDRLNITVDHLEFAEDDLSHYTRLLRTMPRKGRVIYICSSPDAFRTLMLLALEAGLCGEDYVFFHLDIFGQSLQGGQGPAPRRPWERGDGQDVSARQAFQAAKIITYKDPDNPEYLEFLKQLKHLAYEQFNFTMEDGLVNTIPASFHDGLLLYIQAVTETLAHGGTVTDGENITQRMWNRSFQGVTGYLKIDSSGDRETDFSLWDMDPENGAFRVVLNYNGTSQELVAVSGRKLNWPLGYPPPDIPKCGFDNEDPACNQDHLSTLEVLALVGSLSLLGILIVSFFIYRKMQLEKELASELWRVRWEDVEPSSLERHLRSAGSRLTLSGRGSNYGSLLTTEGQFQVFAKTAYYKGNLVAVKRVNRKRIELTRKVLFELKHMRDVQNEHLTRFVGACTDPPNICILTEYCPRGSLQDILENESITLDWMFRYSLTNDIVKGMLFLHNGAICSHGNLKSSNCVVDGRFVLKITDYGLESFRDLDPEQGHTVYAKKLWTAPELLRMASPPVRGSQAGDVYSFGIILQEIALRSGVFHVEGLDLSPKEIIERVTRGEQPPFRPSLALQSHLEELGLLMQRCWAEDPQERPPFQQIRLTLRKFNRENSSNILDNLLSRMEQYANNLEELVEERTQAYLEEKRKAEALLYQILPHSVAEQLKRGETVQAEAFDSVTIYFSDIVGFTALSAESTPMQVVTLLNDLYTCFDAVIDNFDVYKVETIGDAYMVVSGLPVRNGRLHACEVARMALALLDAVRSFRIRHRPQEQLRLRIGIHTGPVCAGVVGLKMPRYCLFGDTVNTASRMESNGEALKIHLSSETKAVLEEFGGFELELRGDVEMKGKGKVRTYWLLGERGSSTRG
#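 HEK293 cells stably expressing human Npr1 and cGMP GloSensor pGS-40F, loaded 2 h with 2% GloSensor reagent, given compound 30 min at room temperature. Luminescence read before and 20 min after 0.1 nM hNppA.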
# HEK293 tox = kills HEK 293 cells | HEK 293 viability, ATP luminescence (CellTiter-Glo), 48-72 h | Potency, µM (doses to about 115 µM), inactives show top-dose activity change, negative = cytotoxicity, most hits filed as inhibitors | actives 6.6% (n = 94,000) | AID 1345083; further: nearly all actives have a fitted effect of over 60% in size
#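 HEK 293 cells seeded at 250 cells/well were exposed to compound for 48 or 72 hr at 37 degree Celsius. Viability taken as ATP content by CellTiter-Glo luminescence.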
# * marks the source's active call; other numbers are inactive results; i = inactive; ? = inconclusive; / = no result given; [ ] = remark or other dose. Unless noted, the call rests on the fitted dose curve; in most records, active means well fitted curve in the direction sought with a large enough effect; inconclusive means small, poorly fitted or top-dose-only effect, or another doubt; inactive means no such curve, though single readings can be large; an effect the other way counts as inactive or inconclusive. On the % scale 0 is the no-effect control and ±100 the full control effect; potency means the concentration at half of the fitted maximal effect.
SMILES,3T3 cytotox,GPT2 inhibitor,Luciferase inh,hNpr1 antagonist,HEK293 tox
Cc1ccc(-c2cn3c(n2)CO[C@@H](CNCc2ccc(Cl)cc2)C3)cc1,44.7µM*,0.1%[88.5 µM],?,?,56.2µM*
CCOc1ccc(CN2CC(Oc3ccccc3C(=O)NCc3ccccc3)C2)cc1,?,4.3%,/,/,20µM*
C1CC(COCCc2noc(C3CNC3)n2)CCO1,12.6µM*,-9.4%,i,-26.2%,7.94µM*
COc1ccc2c(C)c(C(=O)N(C)Cc3csc(C(C)C)n3)oc2c1,?,-2.0%,i,1.4%,44.7µM*
Cc1noc(C)c1S(=O)(=O)N1CCc2nn(Cc3ccccc3)c(=O)n2CC1,-13.5%,-10.3%,/,/,-2.9%
COc1cc(-c2onc(C)c2C(=O)NCCCOC(C)C)cc(OC)c1OC,-20.0%,0.9%,i,5.4%,-18.9%
COCCCNC(=O)CNC(=O)c1ccc(-c2cccc(C(F)(F)F)c2)cc1,?,-9.1%,/,/,?
CCOC(=O)[C@@H]1CN(C(C)=O)[C@H]2c3ccc(OC)cc3O[C@@H]12,-29.2%,/,/,/,?
O=c1n(-c2ccc(F)cc2F)nc2n1CCN(Cc1ccc(C(F)(F)F)cc1)C2,-21.6%,-14.7%,i,?,79.4µM*
CC(C)CN1CC[C@H](c2nc3ccccc3n2C)C1,-24.4%[230 µM],-5.0%[88.5 µM],22.4µM*,-0.3%[70.6 µM],?
CNC(=O)c1cc(C2CC2)nc2onc(C3CCCN3C(=O)C3CCCC3)c12 (configuration not stated),?,/,/,/,i
Cc1cccc(C(=O)N2CCC(Cc3nncn3CC3CC3)CC2)c1,-25.2%,i,i,-6.3%,-7.6%
Cn1ncc2c(C(=O)CCc3ccc(F)cc3)cc(-c3ccc(Cl)cc3Cl)nc21,31.6µM*,-19.0%,/,/,35.5µM*
Cc1cccc(CN2CCc3c(n(Cc4cccnc4)n(-c4ccccc4)c3=O)C2)n1,100µM*,-0.9%[88.5 µM],i,-5.4%[70.6 µM],-2.4%[172 µM]
O=C1COCC2(CN(c3ccccc3)C2)CN1c1ccc(OC(F)(F)F)cc1,89.1µM*,i,i,-10.7%[70.6 µM],89.1µM*
CCNC(=O)OC1CCN(C(=O)Cc2ccc(F)cc2)CC(=O)N(C)c2ccccc21 (configuration not stated),?,/,/,/,-1.2%
O=C(Nc1ccc2c(c1)OCCO2)N1CCC2(CC1)CC(Cc1ccccc1)CCO2 (configuration not stated),?,-1.0%,/,/,?
O=c1n(-c2ccc(C(F)(F)F)cc2)nc2n1CCN(Cc1cccnc1)C2,?,-14.8%,/,/,?
CC1=C[C@@H](CN2CCN(CCO)CC2)[C@H](C(C)C)C[C@H]1Cc1nnc(C)o1,-7.7%[138 µM],i,i,2.2%[70.6 µM],-11.9%[172 µM]
CN(C)C(=O)N1CCC(C(=O)N2CCCC2c2nc3ccncc3[nH]2)CC1 (configuration not stated),-6.0%,i,/,/,-2.9%
O=[S+]([O-])(NC1CCCN(Cc2ccc(-c3cncnc3)cc2)C1)c1cccs1 (configuration not stated),?,i,/,/,?
COc1ccc(OC)c(CN2CCCn3nc(C)c(-c4cnccc4C)c32)c1,89.1µM*,i,i,-15.7%[70.6 µM],?
CC(=O)N1CCCN(C(=O)c2cc(-c3cc(Cl)cc(Cl)c3)nc3c2cnn3C)CC1,?,/,/,/,79.4µM*
CCCCOc1ccc(-c2nc(C3CC(=O)N(c4ccc(F)cc4)C3)no2)cc1 (configuration not stated),-15.9%,3.8%,i,4.6%,-2.3%
C[S+](=O)([O-])c1ccc(-c2cc3c(cn2)CN(Cc2ccccc2)CCN3)cc1,?,-3.7%[88.5 µM],?,-3.4%[70.6 µM],?
SMILES,3T3 cytotox,GPT2 inhibitor,Luciferase inh,hNpr1 antagonist,HEK293 tox
Cc1ccc(C(=O)Nc2ccc3c(N4CCCCC4)ncnc3c2)cc1F,?,3.2%,i,-29.2%,?
O=C(CC1CCCCN(Cc2ccccc2)C1=O)NC1CCCCC1 (configuration not stated),?,i,/,/,?
OCC1(Cc2ccc(F)cc2F)CCCN(c2cnc3ccccc3n2)C1 (configuration not stated),?,i[11.5 µM],i,?,39.8µM*
Cc1ccc(Nc2ccnc(N3CCC(C(=O)NC4CC4)CC3)n2)cc1,35.5µM*,i,/,/,?
CC(=O)NC1(C)CCCN(Cc2cccc(-c3cccc(F)c3)c2)C1 (configuration not stated),?,1.7%[88.5 µM],i,-1.0%[70.6 µM],?
CCOC(=O)[C@H]1[C@@H](O)C(=O)N(Cc2ccccc2)C12CCN(C(=O)N(C)C)CC2,?,/,/,/,-14.3%
CCOC(=O)c1ccc(NC(=O)Cn2c(N3CCCCC3)nc(C)c(C)c2=O)cc1,?,4.0%,i,3.5%,?
CC(C)NC(=O)N(C1CC1)C1CCOC2(CCN(C(=O)CCCc3ccccc3)CC2)C1 (configuration not stated),?,i,?,-16.8%,?
Cc1ccsc1C(=O)N1CCC2(CC1)CC(N(Cc1ccc(F)cc1)C1CC1)CCO2 (configuration not stated),?,i,i,-25.0%,?
CN(C)Cc1cccc(-c2cc3c(ccn3Cc3ccncc3)c(N3CCOCC3)n2)c1,39.8µM*,i,i,-11.2%[70.6 µM],89.1µM*
CC(C)c1nc(-c2ccc(OC3CCN(C(=O)C4(c5ccccc5)CC4)C3)cc2)no1 (configuration not stated),?,i,i,?,44.7µM*
O=C([C@@H]1CCCN1c1nccc(Nc2ccccc2Cl)n1)N1CCC(c2ccccc2)CC1,35.5µM*,-11.8%,/,/,22.4µM*
CC(=O)N(C1CCOCC1)C1CCN(C(=O)NCc2ccc(OC(F)(F)F)cc2)CC1,-12.0%,0.9%,i,1.3%,-26.6%
O[C@@H]1CN(Cc2ccc(-n3cccn3)cc2)CC[C@H]1c1ccc(F)cc1,-28.6%,i,i,?,39.8µM*
Cc1ccccc1-c1nccn2c(C3CN(Cc4ccccc4O)C3)ncc12,100µM*,-24.0%[88.5 µM],i,2.1%[70.6 µM],89.1µM*
COCCOC1CN(C2CCN(S(=O)(=O)c3cccc(F)c3)CC2)C12CCCCC2 (configuration not stated),?,i,/,/,?
CN1CC(C(=O)NCCCc2ccccc2)NC1=O (configuration not stated),-12.5%[138 µM],?,/,/,0.5%[172 µM]
COc1ccc(-c2ccc3ncc(Nc4ccccc4)n3n2)cc1OC,20µM*,?,i,0.8%[70.6 µM],35.5µM*
COc1cc(OC)c(CNC(=O)c2c(C)noc2-c2ccc(OC(F)(F)F)cc2)c(OC)c1,?,-11.3%,i,-12.6%,39.8µM*
Cc1ccc([S+](=O)([O-])N2CCC(C(=O)N3CCC(N4Cc5cccn5C4=O)CC3)CC2)cc1,?,1.8%,/,/,?
